Results published in PubChem BioAssay.
Activity calls are given as the source filed them.

Experiments:
[1] = small molecules captured by biotinylated probe aFSTL3 – biochemical, small-molecule microarray, fluorescence 635/667, stem cell growth factor project, primary screen (AID 1064); settings: higher = more signal;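 further: measures binding of the biotinylated anti-FSTL3 antibody to printed compounds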
[2] = binders from COS7 lysate, DM2A8 probe, primary screen, torsin A project, cell lysate, small-molecule microarray, fluorescence 635/667 (AID 1065); settings: higher = more signal, COS7 lysate expressing mutant human TOR1A
[3] = small molecules captured by biotinylated probe aFGF2 – biochemical, small-molecule microarray, fluorescence 635/667, stem cell growth factor project, primary screen (AID 1067); settings: higher = more signal;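 further: measures binding of biotinylated aFGF2 protein to printed compounds on slides; z-score merges feature fluorescence and signal-to-noise across triplicate slides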
[4] = small molecules captured by biotinylated probe aFGF10 – biochemical, small-molecule microarray, fluorescence 635/667, stem cell growth factor project, primary screen (AID 1071); settings: higher = more signal;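 further: score merges 667 nm spot intensity and signal to noise from triplicate slides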
[5] = biological target: Neurogenic locus notch homolog protein 2 (Homo sapiens) (UniProt Q04721); test: small molecules binding Notch2 protein – biochemical, small-molecule microarray, 635 nm fluorescence, stem cell growth factors, primary screen (AID 1073); settings: higher = more signal
Sequence of Neurogenic locus notch homolog protein 2 (Homo sapiens) (Q04721 whole entry, looked up, canonical isoform): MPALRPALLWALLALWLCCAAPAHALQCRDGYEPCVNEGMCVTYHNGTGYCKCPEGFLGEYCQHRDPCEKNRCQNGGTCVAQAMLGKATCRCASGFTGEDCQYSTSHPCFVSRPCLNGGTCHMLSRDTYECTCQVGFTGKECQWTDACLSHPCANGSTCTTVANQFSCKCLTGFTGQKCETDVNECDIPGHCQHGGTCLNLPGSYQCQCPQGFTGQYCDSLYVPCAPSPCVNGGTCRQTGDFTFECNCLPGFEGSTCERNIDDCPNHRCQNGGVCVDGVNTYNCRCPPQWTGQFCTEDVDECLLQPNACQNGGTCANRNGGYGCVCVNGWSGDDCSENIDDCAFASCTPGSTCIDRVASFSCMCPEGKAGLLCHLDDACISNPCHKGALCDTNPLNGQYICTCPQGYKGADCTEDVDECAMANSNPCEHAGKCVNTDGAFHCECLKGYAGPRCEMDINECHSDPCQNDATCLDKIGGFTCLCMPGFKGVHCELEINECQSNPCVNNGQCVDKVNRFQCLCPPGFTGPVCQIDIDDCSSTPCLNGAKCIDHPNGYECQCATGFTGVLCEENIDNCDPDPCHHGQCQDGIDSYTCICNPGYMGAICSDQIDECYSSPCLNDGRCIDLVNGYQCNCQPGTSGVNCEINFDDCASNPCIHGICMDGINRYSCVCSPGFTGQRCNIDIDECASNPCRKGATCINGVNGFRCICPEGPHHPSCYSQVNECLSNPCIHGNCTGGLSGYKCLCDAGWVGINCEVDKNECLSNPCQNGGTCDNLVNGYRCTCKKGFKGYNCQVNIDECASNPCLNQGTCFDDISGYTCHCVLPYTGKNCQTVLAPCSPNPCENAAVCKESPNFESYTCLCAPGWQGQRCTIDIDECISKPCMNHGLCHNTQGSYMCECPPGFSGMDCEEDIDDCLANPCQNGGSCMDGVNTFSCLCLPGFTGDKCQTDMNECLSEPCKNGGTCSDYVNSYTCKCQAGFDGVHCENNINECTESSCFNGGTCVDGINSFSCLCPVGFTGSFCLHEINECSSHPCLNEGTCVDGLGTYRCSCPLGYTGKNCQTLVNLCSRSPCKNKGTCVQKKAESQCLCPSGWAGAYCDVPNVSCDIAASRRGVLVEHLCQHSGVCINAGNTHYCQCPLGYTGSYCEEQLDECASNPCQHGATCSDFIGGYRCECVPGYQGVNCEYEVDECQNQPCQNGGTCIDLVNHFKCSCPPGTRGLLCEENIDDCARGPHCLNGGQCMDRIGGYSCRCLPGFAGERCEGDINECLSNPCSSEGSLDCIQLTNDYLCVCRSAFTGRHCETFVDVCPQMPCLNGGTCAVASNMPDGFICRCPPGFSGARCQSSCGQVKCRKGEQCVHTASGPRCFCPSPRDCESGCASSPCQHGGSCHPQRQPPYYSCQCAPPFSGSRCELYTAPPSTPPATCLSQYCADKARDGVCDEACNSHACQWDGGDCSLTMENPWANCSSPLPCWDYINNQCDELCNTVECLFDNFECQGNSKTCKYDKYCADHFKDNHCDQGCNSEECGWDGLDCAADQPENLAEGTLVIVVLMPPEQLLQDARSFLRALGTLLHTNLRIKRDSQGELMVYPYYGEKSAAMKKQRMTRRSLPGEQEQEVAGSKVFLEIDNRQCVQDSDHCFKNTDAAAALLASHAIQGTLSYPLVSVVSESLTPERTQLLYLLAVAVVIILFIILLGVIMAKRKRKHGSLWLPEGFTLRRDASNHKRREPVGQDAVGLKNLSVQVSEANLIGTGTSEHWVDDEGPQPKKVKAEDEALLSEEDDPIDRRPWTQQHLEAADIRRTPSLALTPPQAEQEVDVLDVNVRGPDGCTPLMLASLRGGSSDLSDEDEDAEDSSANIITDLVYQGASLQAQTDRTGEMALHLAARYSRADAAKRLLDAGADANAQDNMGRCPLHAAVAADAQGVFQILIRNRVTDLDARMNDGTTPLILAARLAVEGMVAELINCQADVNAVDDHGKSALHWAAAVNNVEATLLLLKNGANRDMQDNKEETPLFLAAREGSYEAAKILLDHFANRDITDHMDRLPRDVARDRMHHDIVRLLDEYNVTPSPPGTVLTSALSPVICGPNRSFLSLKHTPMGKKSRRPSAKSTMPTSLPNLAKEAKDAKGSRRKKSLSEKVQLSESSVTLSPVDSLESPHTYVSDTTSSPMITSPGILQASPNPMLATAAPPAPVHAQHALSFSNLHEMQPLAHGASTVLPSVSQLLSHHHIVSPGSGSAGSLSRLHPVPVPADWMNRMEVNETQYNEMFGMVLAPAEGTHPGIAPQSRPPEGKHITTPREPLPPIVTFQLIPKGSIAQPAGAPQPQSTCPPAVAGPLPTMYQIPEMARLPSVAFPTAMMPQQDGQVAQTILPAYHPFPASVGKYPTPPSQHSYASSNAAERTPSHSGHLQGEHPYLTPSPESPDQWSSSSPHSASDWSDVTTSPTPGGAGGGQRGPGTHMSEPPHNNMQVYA

[6] = biological target: Pro-neuregulin-1, membrane-bound isoform (Homo sapiens) (UniProt Q02297); test: small molecules binding neuregulin-1 protein – biochemical, small-molecule microarray, fluorescence 635/667, psychiatric disease protein project, primary screen (AID 1075); settings: NRG1 binding, 635 nm fluorescence, higher = more signal;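 further: score combines 667 nm spot fluorescence with signal to noise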
Sequence of Pro-neuregulin-1, membrane-bound isoform (Homo sapiens) (Q02297 whole entry, looked up, the tested form may be a part, canonical isoform): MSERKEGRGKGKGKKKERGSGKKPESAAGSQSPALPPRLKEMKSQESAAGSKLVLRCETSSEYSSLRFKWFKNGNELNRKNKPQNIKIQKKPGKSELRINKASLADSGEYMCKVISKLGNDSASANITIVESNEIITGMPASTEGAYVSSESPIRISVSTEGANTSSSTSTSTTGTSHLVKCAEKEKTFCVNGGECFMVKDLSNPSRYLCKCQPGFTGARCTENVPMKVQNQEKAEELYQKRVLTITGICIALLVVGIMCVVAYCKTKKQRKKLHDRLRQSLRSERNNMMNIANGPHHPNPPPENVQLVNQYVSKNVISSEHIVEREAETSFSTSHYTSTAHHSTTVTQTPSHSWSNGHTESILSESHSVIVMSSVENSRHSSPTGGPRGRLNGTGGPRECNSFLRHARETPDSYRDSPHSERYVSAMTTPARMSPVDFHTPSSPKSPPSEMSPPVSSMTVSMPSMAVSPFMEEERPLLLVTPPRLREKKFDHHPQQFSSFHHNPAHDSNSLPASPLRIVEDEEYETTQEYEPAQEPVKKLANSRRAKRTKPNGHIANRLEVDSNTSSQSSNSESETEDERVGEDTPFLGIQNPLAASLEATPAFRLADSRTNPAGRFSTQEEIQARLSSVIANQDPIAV

[7] = tested on: Neuregulin-1 EGF-like domain; test: small molecules binding NRG1 EGF domain – biochemical, small-molecule microarray, 635 nm fluorescence, primary screen (AID 1081); settings: higher = more signal;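 further: binding of the protein to compounds printed on small-molecule microarray slides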
[8] = FRG1 expression reporter modulators in myotubes – cell-based, C2C12 myotubes, firefly/Renilla luciferase, luminescence, FRG1 inhibition for FSHD, primary screen (AID 1084); settings: FRG1 promoter luciferase, higher = more signal, called active from +8 up or from −8 down
[9] = small molecules captured by biotinylated probe aFST – biochemical, small-molecule microarray, fluorescence 635/667, stem cell growth factor project, primary screen (AID 1086); settings: higher = more signal;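 further: score merges 667 nm fluorescence with signal-to-noise of each printed compound spot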
[10] = binders of probe aHhip on microarray, primary screen, stem cell growth factor project, biochemical, small-molecule microarray, fluorescence 635/667 (AID 1087); settings: higher = more signal;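 further: score merges spot fluorescence at 667nm with spot signal to noise ratio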

Compound | composite z-score [1] | composite z-score [2] | composite z-score [3] | composite z-score [4] | composite z-score [5] | composite z-score [6] | composite z-score [7] | z-score [8] | composite z-score [9] | composite z-score [10]
COC(=O)C1=CC(CCCO)=CC(c2cccs2)N(Cc2cccc(OC(F)(F)F)c2)C=C1C(=O)OC (stereo not given) | -0.55 | 0.203 | 0.11 | 0.583 | 1.51 | 1.93 | 1.2 | 0.0099 (inactive) | 1.5 | 0.0053
COc1cccc(C)c1NC(=O)O[C@H]1[C@H](OC(=O)Nc2ccc3c(c2)OCO3)[C@@H](OC(=O)Nc2ccc3c(c2)OCO3)[C@@H](OC)O[C@@H]1CO | -0.0021 | 0.893 | 0.121 | 1.07 | 1.65 | -0.0548 | 1.07 | 6.28 (inactive) | 1.17 | 0.0243
C=CCC(OC(C)=O)[C@@H]1[C@@H](N(Cc2cccc3ccccc23)C(=O)Cc2ccc(F)cc2)c2cc(OCCCO)ccc2N1C(=O)c1ccc2ccccc2c1 (stereo not given in full) | -0.0968 | -0.0168 | -0.0925 | 0.0597 | -0.108 | -0.398 | -0.691 | -1.72 (inactive) | -0.0779 | 0.0722
COC(=O)C1=CC(CCCO)=CC(c2cccs2)N(C)C=C1C(=O)OC (stereo not given) | 0.0256 | -0.106 | -0.0737 | -0.379 | -0.324 | 1.08 | 1.33 | -0.656 (inactive) | -0.0824 | -0.0994
CCCCC(CC)C(O)C1C=CC2C(=O)N(C)C(=O)C2N1Nc1ccccc1 (stereo not given) | -0.245 | 0.0145 | -0.0454 | 0.264 | 0.846 | 0.517 | 1.16 | -0.373 (inactive) | 0.388 | -0.0994
[N-]=[N+]=Nc1ccccc1C[C@]1(C(=O)NCC(O)CO)COC(c2ccc(OCCCO)cc2)=N1 (stereo not given in full) | 0.502 | 0.475 | 0.0154 | 0.859 | -0.33 | 1.43 | 1.14 | 2.1 (inactive) | 0.255 | -0.0994
O=C1OCCC=C[C@H]2OC34C=CCN(Cn5nnc6ccccc65)C(=O)[C@H]3N(CCCO)C(=O)[C@@H]4C12 (stereo not given in full) | 0.32 | -0.173 | -0.116 | -0.169 | -1.3 | -0.763 | 0.437 | 0.0397 (inactive) | -0.601 | -0.236
COc1cccc(C)c1NC(=O)O[C@H]1[C@H](OC(=O)Nc2ccccc2-c2ccccc2)[C@H](OC(=O)Nc2ccccc2-c2ccccc2)[C@@H](OC)O[C@@H]1CO | -0.205 | 0.0513 | 0.137 | 0.542 | 1.46 | 1.46 | 1.14 | 0.379 (inactive) | 1.48 | -0.219
C=CC[C@@]1(C(=O)NCCCOC)N=C(c2ccc(OCCCO)cc2)O[C@@H]1c1ccccc1N=[N+]=[N-] | 0.165 | 0.252 | 0.0442 | 0.469 | 0.798 | 1.67 | 1.21 | 2.26 (inactive) | 1.06 | -0.0645
O=C1CS(=O)(=O)C(c2cccc([N+](=O)[O-])c2)N1c1ccccc1 (stereo not given) | 0.63 | 1.79 | 0.467 | 0.446 | 0.936 | 1.66 | 1.19 | -0.997 (inactive) | 0.822 | 1.56
CCOC(=O)[C@@H]1CCCCN1C(=O)C(=O)OC | 0.0188 | 0.188 | -0.0593 | 0.453 | 0.0842 | -0.0734 | 0.33 | 0.148 (inactive) | 0.115 | -0.342
O=C1NC(=O)C2C1C=CC(C(O)c1ccco1)N2Nc1ccc(Cl)cc1Cl (stereo not given) | 0.388 | -0.13 | -0.0375 | -0.0728 | 0.42 | 0.825 | 1.24 | 1.62 (inactive) | 0.549 | -0.126
COc1cc(NN2C(C(O)c3ccco3)C=CC3C(=O)N(C)C(=O)C32)cc(OC)c1OC (stereo not given) | 0.256 | 0.504 | 0.083 | 0.27 | 0.578 | 1.4 | 1.38 | -0.389 (inactive) | 0.775 | 0.837
CC(C)[Si](C#CCCCC#N)(O[C@H](c1ccccc1)c1cn(Cc2ccccc2)nn1)C(C)C | -0.281 | 0.704 | -0.0728 | 0.335 | 0.879 | 0.048 | 1.13 | -2.06 (inactive) | 0.775 | 0.095
COC(=O)c1c(CC[C@@H](CO)NC(=O)N2CCC[C@H]2Cn2cc(C3(O)CCCCC3)nn2)oc(C(C)=O)c1C(=O)OC | -0.522 | 0.831 | -0.142 | 0.439 | 0.495 | 1.11 | 1.19 | -0.199 (inactive) | 0.0512 | -0.201
CC[C@@H]1O[Si](C(C)C)(C(C)C)c2c1cc(-c1cc(C)c(OC)c(C)c1)nc2-c1ccc(Oc2ccccc2)cc1 | -0.119 | -0.259 | -0.0881 | -0.0323 | 0.0131 | 0.437 | -0.595 | 0.838 (inactive) | -0.0965 | 0.0808
C=C(/C(=C/C[C@H](OC(=O)c1ccncc1)c1ccc(CO)o1)c1cnc2ccccc2c1)C(C)C | -0.418 | 0.0906 | -0.0325 | 1.21 | 1.44 | 0.519 | 1.17 | 0.368 (inactive) | 0.106 | 0.0373
CCOC(=O)C[C@H]1[C@H](OC(=O)c2ccccc2-c2ccccc2)[C@@H](NC(=O)c2ccc3ccccc3n2)c2cc(OCCCO)ccc2N1C(=O)Cc1ccc(OC)cc1 | 0.139 | 0.394 | -0.0715 | 0.158 | 0.383 | 0.336 | 0.028 | 0.63 (inactive) | 0.311 | -0.142
COc1ccc(C#Cc2ccc3c(c2)[C@]2(C(=O)N3)[C@H](c3ccc(OCCO)cc3)N3[C@H](c4ccccc4)[C@H](c4ccccc4)OC(=O)[C@H]3[C@@H]2C(=O)NC[C@H](O)c2ccccc2)cc1 | -0.338 | 0.411 | -0.0276 | 0.422 | 1.16 | 1.55 | 1.13 | -0.164 (inactive) | 0.547 | -0.236
Cc1ccc(S[C@]2(C(=O)O)CC(=O)N(C3CCCCC3)[C@@H]2c2ccc(CO)cc2I)cc1 | -0.0155 | 0.165 | -0.0986 | 0.52 | 0.762 | 1.43 | 1.2 | -0.163 (inactive) | 1.23 | -0.0898
CC1CC/C=C\[C@H]2OC34C=CCN(Cc5ccccc5)C(=O)[C@H]3N(C(CO)C(C)C)C(=O)[C@@H]4C2C(=O)O1 (stereo not given in full) | 0.342 | -0.153 | -0.049 | -0.0095 | -0.68 | 0.491 | 1.39 | 1.32 (inactive) | -0.368 | -0.0169
CC1CC/C=C\[C@H]2OC34C=CCN(c5ccc(Cl)cc5)C(=O)[C@H]3N(C(C)CO)C(=O)[C@]4(C)C2C(=O)O1 (stereo not given in full) | 0.0528 | -0.591 | -0.143 | -0.172 | -0.807 | -0.154 | 0.886 | 0.242 (inactive) | -0.732 | -0.0618
CC1=C2[C@@H](CCc3ccccc3)OB(O)C[C@@H]2[C@@H]2C(=O)N(Cc3ccccc3)C(=O)[C@@H]2C1 | -0.575 | -0.0096 | -0.155 | 0.0928 | 0.529 | 0.0808 | 1.02 | -0.0949 (inactive) | 0.0584 | -0.0618
CC(C)N1C(=O)c2ccccc2[C@@H](C(=O)NCCN2CCOCC2)[C@@H]1c1ccc(CO)cc1 | 0.197 | -0.831 | -0.22 | -1.54 | -1.61 | 1.12 | 1.28 | -0.571 (inactive) | -0.727 | -0.284
[N-]=[N+]=Nc1ccccc1[C@H]1OC(c2ccc(OCCCO)cc2)=N[C@@]1(Cc1ccccc1)C(=O)NCCN1CCOCC1 | 0.701 | 0.584 | 0.178 | 1.19 | 1.65 | 1.96 | 1.39 | 0.0219 (inactive) | 1.66 | -0.106
CC(C)N1C(=O)C[C@@](C(=O)O)(c2ccc([N+](=O)[O-])cc2)[C@H]1c1ccc(CO)cc1 | 1 | 0.208 | -0.031 | 0.117 | -0.436 | 0.425 | 1.04 | 0.161 (inactive) | -0.322 | 0.0373
